“And” between values parts separate entries of the source, which are not always exact repeats. Identical values can stand only once. Inconclusive results are not listed. A call without a number means that no potency is given here. A structure can be active in one record and inactive in another. The source made the active and inactive calls. Unless noted, calls follow the shape of the dose curve; as a rule, active = well fitted curve in the direction sought with a large enough effect in the repeat runs; inconclusive = weak or mixed curves; inactive = no such curve, though single readings can be large; an effect the other way counts as inactive or inconclusive.
What was measured:
[1] = qHTS assay to identify small molecule agonists of the vitamin D receptor (VDR) signaling pathway - cell viability counter screen (AID 743224); also: nearly all actives have a fitted effect of over 50% in size; also: potency is read from the fitted curve at half-maximal effect
Procedure, shortened: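 Compounds were pin-transferred onto VDR-bla cells plated 4 h earlier; following 16 h incubation at 37C, cell viability was quantified by CellTiter-Glo luminescence after 30 min at room temperature.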

[2] = qHTS assay to identify small molecule agonists of the endoplasmic reticulum stress response signaling pathway (AID 1159516; active = well fitted activation curve with a large enough effect in the signal ratio in the repeat runs, not every such curve was filed as active; the % refers to the signal ratio)
Procedure, shortened: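 Using a HeLa line with an ESRE-driven beta-lactamase gene, agonist activity was measured by FRET substrate fluorescence (460 and 530 nm emission) after cells were treated with compounds for 5 hr at 37 C and 5% CO2.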

[3] = qHTS assay to identify small molecule agonists of the endoplasmic reticulum stress response signaling pathway - cell viability counter screen (AID 1159517; calls by dose curve; also: nearly all actives have a fitted effect of over 50% in size; also: potency is read from the fitted curve at half-maximal effect)
Procedure, shortened: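 ESRE-bla HeLa cells (1,500/well) were plated overnight at 37 C and exposed to compounds for 5 hr. After the 2 hr beta-lactamase substrate read, CellTiter-Glo went into the same wells, and luminescence was read after 30 min at room temperature.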

[4] = qHTS assay to identify small molecule antagonists of the retinoid-related orphan receptor gamma (ROR-gamma) signaling pathway - cell viability counter screen (AID 1159520); also: nearly all actives have a fitted effect of over 50% in size; also: potency is read from the fitted curve at half-maximal effect
Procedure, shortened: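 Cytotoxicity was read from cellular ATP (CellTiter-Glo luminescence) after 16 hr at 37 C with 1 uM doxycycline induction. The inducer was added 2 hr after compound transfer to Tet-on ROR gamma CHO cells.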

[5] = target: Nuclear receptor ROR-gamma (Homo sapiens) (UniProt P51449); experiment: qHTS assay to identify small molecule antagonists of the retinoid-related orphan receptor gamma (ROR-gamma) signaling pathway (AID 1159521; also: nearly all actives have a fitted effect of over 50% in size; also: potency is read from the fitted curve at half-maximal effect)
Procedure, shortened: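 RORγ antagonism is scored from reduced reporter luminescence in Tet-on CHO cells. Induction used 1 uM final doxycycline hyclate for 16 h at 37 C, following a 2 h compound exposure.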

[6] = qHTS assay to identify small molecule agonists of the AP-1 signaling pathway - cell viability counter screen (AID 1159525; calls by dose curve; also: nearly all actives have a fitted effect of over 55% in size; also: potency is read from the fitted curve at half-maximal effect)
Procedure, shortened: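 Intracellular ATP by Cell Titer Glo luminescence (30 min, RT) in the same ME-180 AP-1-bla wells after the 5 h compound exposure at 37 °C. Normalised to tetra n-octyl ammonium bromide and DMSO controls.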

[7] = qHTS assay to identify small molecule agonists of the AP-1 signaling pathway (AID 1159526; calls by dose curve)
[8] = target: Retinoic acid receptor RXR-alpha (Homo sapiens) (UniProt P19793); experiment: qHTS assay to identify small molecule agonists of the RXR signaling pathway (AID 1159527; calls by dose curve; also: nearly all actives have a fitted effect of over 35% in size; also: potency is read from the fitted curve at half-maximal effect)
Chain of Retinoic acid receptor RXR-alpha (Homo sapiens) (P19793 whole entry, looked up): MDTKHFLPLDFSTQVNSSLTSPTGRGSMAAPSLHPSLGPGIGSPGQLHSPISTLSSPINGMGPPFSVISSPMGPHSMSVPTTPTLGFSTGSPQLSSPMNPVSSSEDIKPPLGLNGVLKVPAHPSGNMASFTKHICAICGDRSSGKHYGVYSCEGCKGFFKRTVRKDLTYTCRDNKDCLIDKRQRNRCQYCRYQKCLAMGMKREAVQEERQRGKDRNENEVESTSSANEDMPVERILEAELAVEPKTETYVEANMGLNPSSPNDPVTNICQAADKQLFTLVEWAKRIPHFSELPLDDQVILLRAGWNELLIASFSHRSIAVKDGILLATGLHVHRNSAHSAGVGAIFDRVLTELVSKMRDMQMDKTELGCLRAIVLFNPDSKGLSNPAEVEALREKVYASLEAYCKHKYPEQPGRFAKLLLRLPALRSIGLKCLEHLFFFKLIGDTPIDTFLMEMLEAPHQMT
Procedure, shortened: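 qHTS of the Tox21 10K library in GeneBLAzer RXR-alpha HEK 293T cells carrying a beta-lactamase reporter […]; 16 hr treatment, 9-cis retinoic acid as agonist control, FRET read-out.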

[9] = qHTS assay to identify small molecule agonists of the RXR signaling pathway - cell viability counter screen (AID 1159529); also: nearly all actives have a fitted effect of over 50% in size; also: potency is read from the fitted curve at half-maximal effect
Procedure, shortened: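 Cell viability is measured by CellTiter-Glo luminescence, 30 min at room temperature, in wells already read for beta-lactamase. Engineered HEK 293T cells (RXR-alpha-UAS-bla) are dosed 16 hr at 37 C. Tetraoctyl ammonium bromide serves as positive control.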

[10] = qHTS assay to identify small molecule antagonists of the retinoid acid receptor (RAR) signaling pathway - cell viability counter screen (AID 1159551); also: nearly all actives have a fitted effect of over 35% in size
Procedure, shortened: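 ATP-based viability, C3RL4 cells, 6 h at 37 C with 1 uM final retinol co-added after compound; luminescence read 30 min post CellTiter-Glo, RT.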

[11] = qHTS assay to identify small molecule agonists of the retinoic acid receptor (RAR) signaling pathway (AID 1159553)
Procedure, shortened: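 Quantitative high-throughput format: the Tox21 10K library was tested on C3RL4 RARE-luciferase cells for 6 hr at 37 C and 5% CO2, with luminescence measured after a 30 min room-temperature reagent step.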

[12] = qHTS assay to identify small molecule antagonists of the vitamin D receptor (VDR) signaling pathway - cell viability counter screen (AID 743225); also: nearly all actives have a fitted effect of over 50% in size; also: potency is read from the fitted curve at half-maximal effect
Procedure, shortened: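 Cells (VDR-UAS-bla HEK 293T) are plated, rested 4 h at 37C, dosed with compound and 3 nM final 1-alpha,25-dihydroxy vitamin D3, and incubated 16 h. Viability is taken from CellTiter-Glo luminescence in the reporter wells.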

[13] = qHTS assay to identify small molecule antagonists of the retinoic acid receptor (RAR) signaling pathway (AID 1159552; also: nearly all actives have a fitted effect of over 50% in size; also: potency is read from the fitted curve at half-maximal effect)
Procedure, shortened: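 Quantitative HTS in C3RL4 RARE-luciferase reporter cells. Compounds were added with 1 uM (final) retinol; luminescence was read after 6 hr.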

[14] = qHTS assay to identify small molecule agonists of the NFkB signaling pathway - cell viability counter screen (AID 1159515; calls by dose curve; also: series mostly up to about 61 µM; nearly all actives have a fitted effect of over 55% in size)
Procedure, shortened: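 Parallel cytotoxicity counter screen in ME-180 cells carrying an NFkB-response-element beta-lactamase reporter, 2,000 cells/well. Compound exposure lasted 5 hr at 37 C, 5% CO2. Cell viability was quantified by CellTiter-Glo luminescence.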

[15] = qHTS assay to identify small molecule antagonists of the estrogen related receptor (ERR) signaling pathway - cell viability counter screen (AID 1224818);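 also: series mostly up to about 46 µM; viability measured after 17.5 h of compound exposure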
Procedure, shortened: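 Quantitative high-throughput viability counter screen in ERR cells. Compounds (DMSO) incubated 17.5 h at 37 C; read-out was CellTiter-Fluor fluorescence.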

[16] = qHTS assay to identify small molecule antagonists of the estrogen related receptor (ERR) signaling pathway (AID 1224819)
Procedure, shortened: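 ERR reporter cell line (NTP) plated at 2,000 cells/well, settled 6 h at 37C/5% CO2, then exposed to LOPAC compounds for 18 h at 37C. One-Glo luciferase luminescence read after 30 min at room temperature.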

[17] = qHTS assay to identify small molecule antagonists of the estrogen related receptor signaling pathway with the pleiotropic PPARgamma coactivator (PGC) cell viability counter screen (AID 1224822; also: series mostly up to about 46 µM)
Procedure, shortened: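 Cytotoxicity in the PGC/ERR cell line is assessed with CellTiter-Fluor, read as fluorescence intensity 30 min after reagent addition, following 17.5 h compound treatment at 37 C.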

N#CC1(c2ccc(F)cc2)CCC(=O)CC1
Potency [1]: inactive | outcome [2]: inactive | Potency [3]: inactive | Potency [4]: inactive | Potency [5]: inactive | Potency [6]: inactive | Potency [7]: inactive | Potency [8]: inactive | Potency [9]: inactive | Potency [10]: inactive | Potency [11]: inactive

CNC(=O)c1ccccc1
Potency [1]: inactive | Potency [12]: inactive | outcome [2]: inactive | Potency [3]: inactive | Potency [4]: inactive | Potency [5]: inactive | Potency [6]: inactive | Potency [7]: inactive | Potency [8]: inactive | Potency [9]: inactive | Potency [10]: inactive

CCCCCCCCCCC=O
Potency [1]: inactive | Potency [12]: inactive | outcome [2]: inactive | Potency [3]: inactive | Potency [4]: inactive | Potency [5]: inactive | Potency [6]: inactive | Potency [7]: inactive | Potency [8]: inactive | Potency [9]: inactive | Potency [10]: inactive | Potency [13]: inactive | Potency [11]: inactive

C/C=C1/C(=O)C[C@H]2[C@@H]3CCC4=CC(=O)CC[C@]4(C)[C@H]3CC[C@]12C
Potency [1]: inactive | Potency [12]: inactive | Potency [14]: inactive | Potency [6]: inactive | Potency [7]: inactive | Potency [9]: inactive | Potency [10]: inactive

CSc1ccc(C(=O)c2[nH]c(=O)[nH]c2C)cc1
Potency [1]: inactive | Potency [12]: inactive | outcome [2]: inactive | Potency [3]: inactive | Potency [4]: inactive | Potency [5]: inactive | Potency [6]: inactive | Potency [7]: inactive | Potency [8]: inactive | Potency [9]: inactive | Potency [10]: inactive | Potency [15]: inactive | Potency [16]: inactive | Potency [17]: inactive

CCC(C)(C)C1CCCCC1OC(C)=O (stereo unspecified)
Potency [1]: 38.9 µM (active) | Potency [12]: inactive | outcome [2]: inactive | Potency [3]: inactive | Potency [4]: inactive | Potency [5]: inactive | Potency [6]: inactive | Potency [7]: inactive | Potency [8]: inactive | Potency [9]: inactive | Potency [10]: inactive | Potency [13]: inactive

CC(C)CCCCCCCCCCCCCCC(=O)O
Potency [1]: inactive | Potency [12]: inactive | Potency [3]: inactive | Potency [4]: 68.6 µM (active) | Potency [5]: 54.5 µM (active) | Potency [6]: 24.5 µM (active) | Potency [8]: 11 µM (active) | Potency [9]: inactive | Potency [10]: inactive | Potency [11]: inactive

Cc1ccc(O)c(C(C)(C)C)c1
Potency [1]: 19.5 µM (active) | Potency [12]: 21.8 µM (active) | outcome [2]: inactive | Potency [3]: inactive | Potency [4]: inactive | Potency [5]: inactive | Potency [8]: inactive | Potency [10]: inactive

C/C=C(\C)C(=O)OCc1ccccc1
Potency [12]: inactive | outcome [2]: inactive | Potency [3]: inactive | Potency [4]: inactive | Potency [5]: inactive | Potency [6]: inactive | Potency [7]: inactive | Potency [8]: inactive | Potency [9]: inactive | Potency [10]: inactive | Potency [13]: inactive

NNC(=O)c1cccc(C(=O)NN)c1
Potency [1]: inactive | Potency [12]: inactive | outcome [2]: inactive | Potency [3]: inactive | Potency [4]: inactive | Potency [5]: inactive | Potency [6]: inactive | Potency [7]: inactive | Potency [8]: inactive | Potency [9]: inactive | Potency [10]: inactive | Potency [13]: inactive

COc1cccc(N)c1
outcome [2]: inactive | Potency [3]: inactive | Potency [4]: inactive | Potency [5]: inactive | Potency [6]: inactive | Potency [7]: inactive | Potency [8]: inactive | Potency [9]: inactive | Potency [10]: inactive | Potency [13]: inactive

CCCCCCCC(=O)[O-].CCCCCCCC(=O)[O-].[Zn+2]
Potency [1]: inactive | Potency [12]: inactive | outcome [2]: inactive | Potency [3]: inactive | Potency [4]: inactive | Potency [5]: inactive | Potency [6]: inactive | Potency [7]: inactive | Potency [8]: inactive | Potency [9]: inactive | Potency [10]: inactive

CC[C@H](c1ccc(O)cc1)[C@@H](CC)c1ccc(O)cc1
Potency [1]: inactive | outcome [2]: inactive | Potency [3]: inactive | Potency [4]: inactive | Potency [5]: 54.5 µM (active) and inactive | Potency [6]: 54.9 µM (active) and inactive | Potency [7]: inactive | Potency [9]: 49 µM (active) | Potency [10]: inactive

CCCCC(CC)COP(=O)(O)OCC(CC)CCCC (stereo unspecified)
Potency [1]: 55 µM (active) | outcome [2]: inactive | Potency [3]: 55 µM (active) and 49 µM (active) | Potency [4]: inactive | Potency [5]: 54.6 µM (active) and 48.6 µM (active) | Potency [6]: inactive | Potency [9]: inactive | Potency [10]: inactive | Potency [13]: inactive and 48.6 µM (active)

NC(=NCCCCCCN=C(N)/N=C(\N)Nc1ccc(Cl)cc1)/N=C(\N)Nc1ccc(Cl)cc1
Potency [12]: 35.3 µM (active) [middle of 4 runs] | outcome [2]: inactive | Potency [4]: 54 µM (active) and 54.2 µM (active) and inactive | Potency [6]: 34.3 µM (active) and inactive | Potency [7]: inactive | Potency [10]: inactive

O=C(O)c1ccc(Cl)c(Cl)c1
Potency [1]: inactive | Potency [12]: inactive | outcome [2]: inactive | Potency [3]: inactive | Potency [4]: inactive | Potency [5]: inactive | Potency [6]: inactive | Potency [7]: inactive | Potency [8]: inactive | Potency [9]: inactive | Potency [10]: inactive | Potency [11]: inactive
